Assay outcomes as filed in PubChem.
KCNQ2 pot: potentiators of rat KCNQ2 potassium channel; O88943; B-score at 10 µM; CHO-K1 KCNQ2, FluxOR thallium flux fluorescence; active compounds read high; hit rate 0.54% among 310,000;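 active means fluorescence ratio B-score at least 3 SD of library B-scores, with initial fluorescence B-score within 3 of them, cut at about 5.3 in these data; same plate scores as AID 2156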;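 further: B-score of peak minus minimum over baseline fluorescence ratio after K+ and Tl+ stimulus; positive B-score means potentiation of KCNQ2 with more thallium influx and brighter signal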
Target sequence (O88943 whole entry, looked up): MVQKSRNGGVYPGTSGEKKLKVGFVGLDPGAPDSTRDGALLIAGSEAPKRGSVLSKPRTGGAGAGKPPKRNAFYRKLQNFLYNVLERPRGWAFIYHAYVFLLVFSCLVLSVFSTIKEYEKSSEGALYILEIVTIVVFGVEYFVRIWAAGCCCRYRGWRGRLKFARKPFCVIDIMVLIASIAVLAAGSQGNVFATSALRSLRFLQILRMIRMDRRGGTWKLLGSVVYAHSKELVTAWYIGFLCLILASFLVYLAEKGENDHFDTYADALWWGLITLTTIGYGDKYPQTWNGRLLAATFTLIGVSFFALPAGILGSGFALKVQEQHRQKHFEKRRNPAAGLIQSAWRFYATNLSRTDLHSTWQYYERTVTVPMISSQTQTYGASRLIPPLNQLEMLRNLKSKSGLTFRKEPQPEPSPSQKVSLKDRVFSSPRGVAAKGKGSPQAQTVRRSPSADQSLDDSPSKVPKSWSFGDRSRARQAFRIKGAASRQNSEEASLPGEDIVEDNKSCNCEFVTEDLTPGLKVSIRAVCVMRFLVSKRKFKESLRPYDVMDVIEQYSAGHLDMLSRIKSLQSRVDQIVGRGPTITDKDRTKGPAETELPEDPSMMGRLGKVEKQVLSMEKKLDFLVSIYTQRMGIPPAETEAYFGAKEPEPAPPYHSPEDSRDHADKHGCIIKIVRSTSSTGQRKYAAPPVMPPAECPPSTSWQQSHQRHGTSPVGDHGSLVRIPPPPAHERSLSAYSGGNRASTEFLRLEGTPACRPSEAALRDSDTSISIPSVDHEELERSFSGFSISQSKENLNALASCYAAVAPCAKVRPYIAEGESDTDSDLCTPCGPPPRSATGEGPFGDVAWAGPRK
KCNQ2 block: inhibitors of rat KCNQ2 potassium channel. O88943. CHO-K1 KCNQ2, FluxOR thallium flux, 20 min; active compounds read low. B-score at 10 µM. hit rate 1.1% among 310,000;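 active means fluorescence ratio B-score at most minus 3 library SDs, with starting brightness B-score within 2 library SDs, cut at about -5.5 in these data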
Kir21 conf inh: confirmation of mouse Kir2.1 potassium channel inhibitors | hit rate 41% among 2,300 | Tl flux remaining, % of negative control (active compounds read low), % at 10 µM | Kir2.1-expressing cells, FluxOR thallium flux fluorescence; active compounds read low | shares compounds with KCNQ2 pot;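 active means Primary-screen hit whose thallium flux fell at least 3 control SD below untreated wells in both duplicates, with normal baseline fluorescence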;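 further: 0% = blank wells without stimulus and 100% = stimulated no-compound controls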
HEK293 Tl flux: alters thallium flux in parental HEK293 cells, Kir2.1 counter-screen. shares compounds with KCNQ2 pot. hit rate 19% among 2,300. AID 2105. FluxOR signal as % of negative control (100 = no effect), % at 10 µM. FluxOR thallium flux fluorescence; 0% = unstimulated blank wells;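 active means dye signal at least 3 control SD above or below untreated wells in both duplicates, raw fluorescence within 3, either direction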;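 further: percent is based on the flux ratio of peak minus minimum fluorescence over baseline F0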
CHO-K1 Tl ctr: parental CHO-K1 activity in KCNQ2 potentiator counter-screen; hit rate 43% among 1,200; parental CHO-K1 cells, FluxOR thallium flux fluorescence; zero = vehicle mean+3SD, 100% = vehicle-minus-blank window; shares compounds with KCNQ2 pot; activity increase over 3SD of controls, % at 10 µM;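 active means signal rise of at least 3 SD above the untreated control mean, in both duplicate wells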;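 further: counter screen of KCNQ2 potentiator hits so any rise reflects channel-independent effects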
KCNQ1 pot spec: tests whether KCNQ2 potentiators also act on human KCNQ1. AID 2283. CHO KCNQ1 stable, FluxOR thallium flux fluorescence; beyond 3SD, as % of vehicle-control signal. activation over 3SD threshold, % at 10 µM. shares compounds with KCNQ2 pot. hit rate 28% among 1,200;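 active means fluorescence ratio rise of at least 3 SD of vehicle wells above their mean, in both replicate wells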;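 further: 0% = vehicle mean plus 3 SD and 100% = vehicle minus unstimulated blank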
KCNQ2 pot conf: confirmation of rat KCNQ2 potassium channel potentiators; potentiation, less the hit threshold, % at 10 µM; shares compounds with KCNQ2 pot; AID 2287; CHO-KCNQ2 cells, FluxOR thallium flux fluorescence; hit rate 68% among 1,200;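 active means fluorescence ratio rising 3 SD or more over the vehicle control mean in both replicates, plus primary screen hit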;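 further: peak minus minimum thallium fluorescence divided by baseline after K/Tl stimulus; 0% = vehicle mean plus 3 SD and 100% = vehicle minus unstimulated blank difference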
Kir2-1 sel: tests whether KCNQ2 potentiators also affect mouse Kir2.1; shares compounds with KCNQ2 pot; HEK293 Kir2.1, FluxOR thallium flux fluorescence; activity over 3SD threshold, % at 10 µM; hit rate 2% among 1,200;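 active means fluorescence ratio rise of at least 3 SD above the vehicle-control mean, seen in both replicates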;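 further: 0% = vehicle mean plus 3 SD and 100% = vehicle minus no-stimulus blank window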
KCNQ2 W236L pot: KCNQ2 potentiators acting on retigabine-insensitive rat KCNQ2 W236L mutant | shares compounds with KCNQ2 pot | CHO KCNQ2-W236L, automated patch clamp current | current increase over 3SD of negative controls (%), active compounds read high, % at 25 µM | hit rate 10% among 940 | AID 2558;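 active means current increase at least 3 SD of the untreated controls above them in both duplicate recordings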
The depositor's hits bear a star; i = inactive; . = no result shown. Only some compounds are listed: those with a hit (about 1.6% of all), similar ones and a draw of the others.

SMILES	KCNQ2 pot	KCNQ2 block	Kir21 conf inh	HEK293 Tl flux	others
CC1=CC(C)(C)N(C(=O)CSc2nnc(C)s2)c2ccc(C)cc21	.	i	70%*	i
O=c1onc(-c2ccccc2)n1-c1cc(Cl)cc(Cl)c1	1.2	i	.	.
CC(NC(=S)NCCN1CCOCC1)C12CC3CC(CC(C3)C1)C2 (configuration not stated)	0.34	i	.	.
Oc1c(Cl)cc(Cl)c2cccnc12	7.8*	i	i	176%*	CHO-K1 Tl ctr=-12;KCNQ1 pot spec=-15;KCNQ2 pot conf=11*;Kir2-1 sel=-12;KCNQ2 W236L pot=i
C=CCn1c(-c2csc(-c3ccccc3)n2)n[nH]c1=S	0.16	i	.	.
O=C(CNCc1ccccn1)Nc1ccc([N+](=O)[O-])cc1C(=O)Nc1ccccc1F	0.12	i	.	.
CCOC(=O)C1CCN(Cc2c(O)ccc3ccccc23)CC1	0.29	i	70%*	i
C/C(=N\NC(=O)c1nnn(-c2nonc2N)c1CN1CCCCCC1)c1ccc(Br)cc1	.	i	.	.
CC(C)n1cc(NC(=O)c2cc(-c3ccccc3)on2)cn1	12*	i	i	214%*	CHO-K1 Tl ctr=14*;KCNQ1 pot spec=-11;KCNQ2 pot conf=11*;Kir2-1 sel=-15;KCNQ2 W236L pot=i
CSc1ccc(S(=O)(=O)NC(C)c2ccccc2)cc1 (configuration not stated)	1.2	i	42%*	i
Cc1ccc(/C=C(\NC(=O)c2ccc(C)cc2)c2nc(=S)[nH][nH]2)cc1	6*	i	i	i	CHO-K1 Tl ctr=-4;KCNQ1 pot spec=-23;KCNQ2 pot conf=-18;Kir2-1 sel=-37
CCCc1cc(=O)[nH]c(SCC(=O)c2cc(C)n(CC(F)(F)F)c2C)n1	6.4*	i	i	i	CHO-K1 Tl ctr=-13;KCNQ1 pot spec=74*;KCNQ2 pot conf=-16;Kir2-1 sel=-48
CC(=O)N/N=c1\sc2ccccc2n1C	0.49	i	.	.
CNC(=O)c1ncnnc1N(C)C(=O)NCc1ccccc1	9.8*	i	i	i	CHO-K1 Tl ctr=0.9*;KCNQ1 pot spec=-21;KCNQ2 pot conf=-13;Kir2-1 sel=-40
Cc1ccc(CCNC(=O)c2cccc(NC3=NC4CS(=O)(=O)CC4S3)c2)cc1 (configuration not stated)	0.69	i	.	.
CC(=O)N(c1cccc(Cl)c1)c1nc(C)cc(C)c1C#N	.	i	.	.
Cc1ccc(/C=C/C(=O)N2CCN(c3ccc(F)cc3)CC2)o1	.	i	.	.
CCOC(=O)[C@@H]1[C@H]2COc3cc(OC)ccc3[C@H]2N2C(=O)N(c3ccc(C)cc3)C(=O)[C@@]12C	0.03	i	.	.
CC1CN(C(=O)CCC(=O)NCc2ccccc2)c2ccccc2S1 (configuration not stated)	.	i	.	.
O=S(=O)(NC(=NCCc1ccc(Cl)cc1)c1ccccc1Cl)c1cccs1	.	i	.	.
CN1CCN(CCCNC(=O)CCN2C(=O)COc3ccccc32)CC1	.	i	.	.
CC(CC(=O)N1CCc2ccccc21)n1cccn1 (configuration not stated)	0.12	i	.	.
COC(=O)C1=C(C)N(Cc2ccccc2)C(=NCCCCO)N[C@H]1c1ccccc1	.	i	.	.
CCOC(=O)C1=C[C@]2(CC)CCCN3CCc4c(n1c1ccccc41)[C@@H]32	10*	i	.	.	CHO-K1 Tl ctr=-4;KCNQ1 pot spec=61*;KCNQ2 pot conf=39*;Kir2-1 sel=-58;KCNQ2 W236L pot=i
CCn1ccnc1CN(C)Cc1c(C(=O)N2C[C@@H](C)O[C@@H](C)C2)nc2ccc(Cl)cn12	0.28	i	.	.
SMILES	KCNQ2 pot	KCNQ2 block	Kir21 conf inh	HEK293 Tl flux	others
COc1ccc(/C=C2/S/C(=N/S(=O)(=O)Cc3ccccc3)NC2=O)cc1OC	0.02	i	.	.
CCCCc1ccc(NC(=O)COCC)cc1	1.3	i	.	.
CC(C)c1ccccc1NC(=S)NC1CCCCC1	.	i	.	.
FC(F)(F)c1ccc(-c2csc(-c3ccno3)n2)cc1	.	i	.	.
Cc1oc2c(CN3CCCC(C)C3)c(O)ccc2c(=O)c1-c1ccccc1 (configuration not stated)	.	i	.	.
CC1=C(C(=O)c2ccccc2)C(c2ccc(N3CCOCC3)cc2)NC(=O)N1 (configuration not stated)	0.85	i	.	.
Oc1c(Cl)cc(Cl)cc1C=Nc1ccc(Br)cc1	7.1*	i	i	i	CHO-K1 Tl ctr=-20;KCNQ1 pot spec=31*;KCNQ2 pot conf=16*;Kir2-1 sel=-25;KCNQ2 W236L pot=i
COC(=O)C1=NN(C(=O)c2cccc(Br)c2)C(O)(c2ccc(Cl)cc2)C1 (configuration not stated)	16*	i	i	i	CHO-K1 Tl ctr=18*;KCNQ1 pot spec=-8;KCNQ2 pot conf=65*;Kir2-1 sel=-24;KCNQ2 W236L pot=i
O=C(NC1CCN(Cc2ccccc2)CC1)c1ccccc1Cl	0.43	i	.	.
Cc1ccc(CNC(=O)NCc2ccccc2)cc1	1.7	i	.	.
CCOC(=O)c1cc(CC)sc1NC(=O)COC	.	i	.	.
COc1cccc(/C=N/NC(=O)CNC(=O)COc2ccccc2)c1O	1.2	i	.	.
CCc1noc(C)c1C(=O)Nc1cccc(S(=O)(=O)N(C)c2ccccc2)c1	.	i	.	.
Cc1c(Cl)cccc1NC(=O)C(=O)NNC(=O)c1ccccc1F	22*	i	i	426%*	CHO-K1 Tl ctr=-6;KCNQ1 pot spec=-11;KCNQ2 pot conf=73*;Kir2-1 sel=-7;KCNQ2 W236L pot=i
C=C(C)COc1ccc(-c2nc(N)nc(C)c2-c2ccc(OC)cc2)c(O)c1	.	i	.	.
COc1ccc2nc(/C=N/NC(=O)CCCCCNC(=O)OC(C)(C)C)ccc2c1	0.01	i	.	.
CCC(=O)N1CCc2cc(S(=O)(=O)N3CCCCC3CC)ccc21 (configuration not stated)	1.5	i	.	.
CC(C)=CCN1CCN(Cc2c[nH]c3ccccc23)CC1CCO (configuration not stated)	0.02	i	.	.
CCOC(=O)C1=NN(C(=O)c2ccc(C)cc2)C(O)(c2ccc(Cl)cc2)C1 (configuration not stated)	25*	i	i	380%*	CHO-K1 Tl ctr=0.0*;KCNQ1 pot spec=-18;KCNQ2 pot conf=57*;Kir2-1 sel=-15;KCNQ2 W236L pot=i
Fc1ccc(C(CCNCc2ccccn2)c2ccc(Cl)cc2)cc1 (configuration not stated)	.	i	34%*	i
COc1ccc(C[C@H]2CN3C(=NC[C@H]3Cc3ccccc3)N2CCNC(=O)CCC2CCCCC2)cc1	.	i	47%*	i
CC(C)=CCCC(C)NC(=O)NC1CCCCC1 (configuration not stated)	6.7*	i	i	76%*	CHO-K1 Tl ctr=20*;KCNQ1 pot spec=48*;KCNQ2 pot conf=12*;Kir2-1 sel=-43;KCNQ2 W236L pot=i
Cc1ccc(C(=O)NCC(=O)NC2CCCCCC2)cc1	0.02	i	.	.
CCC1(c2ccc(F)cc2)NC(=O)N(CC(=O)NCc2ccccc2Cl)C1=O (configuration not stated)	.	i	.	.
COc1ccc(-c2csc(NC(=S)NC(=O)c3ccco3)n2)cc1	5.1	i	.	.
